Bioassay records as filed in PubChem BioAssay.
HIV Env fusion: inhibitors of HIV-1 Env-driven cell-cell fusion, primary screen, HeLa-JRFL effector, CEM21 target cells, luciferase; inhibition, % at 12.3 µM; actives 1.1% (n = 360,000);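 active means mean replicate inhibition score of at least 50 and every replicate individually at or above 50; inconclusive means only one of the two criteria met; inactive means mean below 50 and not all replicates reaching 50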
PAX8 inh HTS: inhibitors of PAX8-driven TPO luciferase reporter, primary screen, RMG-I cells, single concentration; actives 1.2% (n = 360,000); SteadyGlo, 24 h; inhibition, % at 12.6 µM;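 active means mean replicate inhibition at least 60% with every replicate also reaching 60%; inconclusive means only one of the two criteria is met; inactive means mean below 60% and not all replicates reaching 60%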;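 further: luciferase light reporting Pax8 driven TPO promoter activity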
C2C12 statin: suppressors of statin myotoxicity in C2C12 myotubes, primary screen, cell-based, single point, plate reader; C2C12 myotubes + simvastatin, ATP luminescence, 48 h; scaled: DMSO 0, geranylgeraniol control 100; rescue of ATP level, % at 7.49 µM; actives 0.78% (n = 330,000); AID 602340, 2012;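 active means mean ATP rescue above about 67%, or every replicate alone reaching that limit, limit read from the data, passing the limit was not always enough; inconclusive means no clear call, values can overlap the other calls; inactive means mean under the limit and some replicate under it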;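 further: myotubes were challenged with 10 µM simvastatin during compound exposure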
miR122 inh: miR-122 Renilla sensor signal increase in Huh7, primary screen, miR-122 inhibitor project, cell-based, single point, plate reader | activation (reporter increase), % at 12.5 µM | Huh7 miR-122 Renilla luciferase sensor, 48 h; neutral wells = 0, positive control = 100 | actives 0.3% (n = 340,000);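 active means mean replicate activation score at least 90 and every replicate individually at or above 90; inconclusive means only one of the two criteria met; inactive means neither criterion met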;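 further: higher luciferase means less miR-122 activity so hits act as miR-122 inhibitors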
EWS-Fli inh: EWS/Fli-driven NR0B1 reporter inhibitors, primary screen, A673 cells, NR0B1 luciferase, luminescence, MLPCN library | viability-normalised | inhibition, % at 12.6 µM | actives 0.67% (n = 350,000);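 active means mean inhibition of at least 50% after viability correction, with every replicate also passing that limit; inconclusive means mean reaches 50% but only one of two replicates passes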;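 further: firefly luciferase signal divided by Alamar Blue viability fluorescence both relative to DMSO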
INS-1E GSIS act: GLuc luminescence reporter in INS-1E cells, primary screen for activators of glucose-dependent secretion of insulin; INS-1E GLuc reporter insulin secretion, 2-3 h; activation, % at 16.6 µM; actives 0.61% (n = 370,000);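 active means lowest replicate activation of at least 40%, so every replicate reaches that level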
Large screens that a line does not name were inactive; [ ] = remark or other dose. Shown are actives, neighbours in structure and some others; about 3.1% of the full set was active somewhere.

COC(=O)c1c(C)[nH]c(C(=O)/C=C/c2ccccc2)c1C	INS-1E GSIS act 56 (no result: HIV Env fusion, PAX8 inh HTS, C2C12 statin, miR122 inh, EWS-Fli inh)
COc1cc(OC)c(S(=O)(=O)Nc2ccccc2N2CCCCC2)cc1NC(C)=O	none
COc1ccc(NC(=O)N(C)C[C@@H]2Oc3cc(C#CCC(C)C)ccc3S(=O)(=O)N([C@@H](C)CO)C[C@H]2C)cc1	none (no result: HIV Env fusion)
Cc1ccc(Oc2nc3c(c(=O)n(Cc4ccccc4F)c(=O)n3C)n2C)cc1	HIV Env fusion 56 (no result: PAX8 inh HTS, EWS-Fli inh)
C[C@H]1CN(C)C(=O)Cc2ccccc2O[C@H]1CN(C)C	none (no result: HIV Env fusion, PAX8 inh HTS, C2C12 statin, miR122 inh, EWS-Fli inh)
CN1C(=O)c2cc(NC(=O)C3CCC3)ccc2OC[C@H]2O[C@@H](CC(=O)NCC3CCCCC3)CC[C@H]21	none (no result: HIV Env fusion, C2C12 statin, miR122 inh)
COc1ccc(OC)c2nc3c(C(=O)NCCN(C)C)cccc3nc12	none (no result: PAX8 inh HTS, C2C12 statin)
O=[N+]([O-])c1ccc(NC(c2ccccc2)c2ccc3cccnc3c2O)cc1 (configuration not stated)	HIV Env fusion 62, PAX8 inh HTS 83 (no result: INS-1E GSIS act)
O=C(C[C@H]1CC[C@H]2[C@@H](COC[C@@H](O)CN2C(=O)c2ccc(F)cc2)O1)NCCCN1CCOCC1	none (no result: HIV Env fusion)
Cc1ccc(NC(=O)Nc2ccc3c(c2)C(=O)N(C)[C@@H]2CC[C@H](CC(=O)O)O[C@@H]2CO3)cc1	none
CC(=O)N1[C@@H]2c3ccc(-c4ccccc4)c(=O)n3C[C@H]1[C@H](CO)[C@H]2C(=O)Nc1ccccc1	none (no result: HIV Env fusion, PAX8 inh HTS, miR122 inh)
CC(=O)N(c1ccc(Cl)cc1)c1cn(C(C)=O)c2ccccc12	none
CCN1C(=O)[C@H]2[C@@H](c3ccc(C)cc3)N3C(=O)N(c4cccc(Cl)c4)C(=O)[C@@]3(Cc3ccc(Cl)cc3)[C@H]2C1=O	HIV Env fusion 59 (no result: miR122 inh)
COc1ccccc1-c1nnc(SCC(=O)Nc2c(Cl)cccc2Cl)o1	none (no result: EWS-Fli inh, INS-1E GSIS act)
COc1ccc(C)cc1NC(=O)c1cnc2scc(C)n2c1=O	HIV Env fusion inconclusive
CC1(C(=O)NS(=O)(=O)c2ccc(Cl)s2)CCN1C(=O)C1(c2ccccc2)CCCC1 (configuration not stated)	INS-1E GSIS act 111.5
C=CCn1c(=O)c2c(nc3n2CC(C)CN3c2cccc(OC)c2)n(C)c1=O (configuration not stated)	C2C12 statin 120
CC=Cc1ccc2n(c1=O)C[C@H]1[C@H](CO)[C@@H](C(=O)N(C)C)N(Cc3cccc(F)c3)[C@@H]21 (mixture of isomers)	none (no result: HIV Env fusion, PAX8 inh HTS, miR122 inh)
Cc1ccc(NC(C(=O)c2ccccc2)c2ccccc2)cc1 (configuration not stated)	PAX8 inh HTS 80
O=C(Nc1ccc(F)cc1)Nc1ccc2c(c1)[C@@H]1C[C@H](CC(=O)N3CCOCC3)O[C@@H](CO)[C@@H]1O2	none
CCOc1ccc2nc(NC(=O)CSCC(=O)Nc3cc(C)on3)sc2c1	EWS-Fli inh 60
COc1ccccc1-c1ccc2n(c1=O)C[C@H]1[C@H](CO)[C@@H](C(=O)NC3CCC3)N(C(=O)C3CCC3)[C@@H]21	none (no result: HIV Env fusion, PAX8 inh HTS, miR122 inh)
C[C@@H]1CC=CC[C@H](c2cccc(Cl)c2)NC(=O)[C@H](C)N(C)C(=O)c2ccccc2O1 (mixture of isomers)	none (no result: HIV Env fusion, PAX8 inh HTS, C2C12 statin, miR122 inh, EWS-Fli inh)
COc1ccc(N(C(=O)CSCC(=O)Nc2cc(C)on2)C(C(=O)NC2CCCCC2)c2ccc(O)c(O)c2)cc1 (configuration not stated)	HIV Env fusion 57 (no result: C2C12 statin, miR122 inh)
C/C=C/c1ccc(C2[C@@H]3CN(Cc4cccc(OC)c4)C[C@H]2N3)cc1 (some centres not stated)	none (no result: HIV Env fusion, C2C12 statin, miR122 inh)
Cc1ccc(S(=O)(=O)Nc2ccc3c(c2)C(=O)N([C@H](C)CO)C[C@H](C)[C@@H](CN(C)C)OCCCC[C@H](C)O3)cc1	none
COc1ccc(NS(=O)(=O)c2cc(NC(=O)c3ccccc3)ccc2N2CCOCC2)cc1	none
CO[C@@H]1CN(C)C(=O)c2ccc(NC(=O)C3CCC3)cc2OC[C@@H](C)N(Cc2ccncc2)C[C@H]1C	none (no result: HIV Env fusion, C2C12 statin, miR122 inh, EWS-Fli inh)
O=C(Nc1ccn([C@H]2CC[C@@H](CO)O2)c(=O)n1)c1ccccc1	none (no result: C2C12 statin, miR122 inh, INS-1E GSIS act)
C[C@@H]1CCCCO[C@@H](CN(C)C(=O)Nc2cccc3ccccc23)[C@H](C)CN([C@H](C)CO)C(=O)c2cc(NC(=O)CCC(F)(F)F)ccc2O1	PAX8 inh HTS 67 (no result: C2C12 statin)
CSc1nc(N(C)C)nc(N2CC(=O)N(CCNS(=O)(=O)c3ccc(C)cc3)C2=N)n1	INS-1E GSIS act 40 (no result: C2C12 statin, miR122 inh)
CN(C)c1ccc(-c2ccnc3c2CC(C)(C(=O)NCc2ccccc2)O3)cc1 (configuration not stated)	EWS-Fli inh 61
Cc1ccc(S(=O)(=O)c2nc(S(=O)(=O)c3ccccc3)sc2N2CCN(C)CC2)cc1	PAX8 inh HTS 88 (no result: miR122 inh)
Cc1ccc(S(=O)(=O)N[C@@H]2CCCN(Cc3ccc(OCCO)cc3)C2)cc1	none (no result: C2C12 statin, miR122 inh, INS-1E GSIS act)
CC(C)[C@@H]1CC=CC[C@H](C)Oc2ccccc2C(=O)N(C)[C@@H](C)C(=O)N1 (mixture of isomers)	none (no result: HIV Env fusion, PAX8 inh HTS, C2C12 statin, miR122 inh, EWS-Fli inh)
COC1=CC(=O)c2nc(Cl)ccc2C1=O	PAX8 inh HTS 107 (no result: C2C12 statin, miR122 inh)
C[C@@H](NC(=O)C[C@H]1CC[C@H](NC(=O)c2cccnc2)[C@@H](CO)O1)c1ccccc1	none
Cc1onc(-c2ccccc2)c1C(=O)NC(=S)NNC(=O)c1ccc(O)cc1O	PAX8 inh HTS 86 (no result: C2C12 statin, miR122 inh, EWS-Fli inh)
COC(=O)c1[nH]c2c(c1C)C(=O)CC(c1cccc(OC)c1)C2 (configuration not stated)	PAX8 inh HTS 81.7, EWS-Fli inh 59.6 (no result: miR122 inh)
O=C(C[C@@H]1CC[C@@H](NS(=O)(=O)c2ccc(F)cc2)[C@@H](CO)O1)NCc1ccc(Cl)c(Cl)c1	none
CCOCCOC(=O)c1[nH]c2c(c1C)C(=O)CC(c1cccs1)C2 (configuration not stated)	EWS-Fli inh 52.8 (no result: C2C12 statin)
CCC(=O)N1[C@H](CO)[C@@H](c2ccc(C3=CCCC3)cc2)[C@@H]1CN(C)C(C)=O	none (no result: HIV Env fusion)
O=C(NC1CCSc2ccccc21)c1cccc(OC(F)F)c1 (configuration not stated)	C2C12 statin 67.1
CCOc1ccccc1CNC(c1ccccc1)c1ccccc1	INS-1E GSIS act 88 (no result: miR122 inh)
C[C@H](CO)N1C[C@H](C)[C@@H](CN(C)C(=O)Nc2cccc3ccccc23)Oc2ccc(NC(=O)CCC(F)(F)F)cc2C1=O	none
c1csc(C2=Nn3c(nnc3-c3ccncc3)SC2)c1	none (no result: HIV Env fusion, PAX8 inh HTS, EWS-Fli inh, INS-1E GSIS act)
Cc1ccc(S(=O)(=O)Oc2ccccc2)cc1	none
COc1ccc(Cn2nnnc2C(CC(C)C)N2CCN(c3ccccc3)CC2)cc1 (configuration not stated)	none (no result: HIV Env fusion, PAX8 inh HTS, EWS-Fli inh)
CCCC12CN(C(=O)c3ccco3)CC(CCC)(CN(C(=O)c3ccco3)C1)C2=O	C2C12 statin 76.8
